Experimental data taken from PubChem BioAssay (NCI).
The panel holds about 83,000 compounds, 20% with a hit somewhere; the sample as a whole holds those more often.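 Each cell line was grown in a 96-well plate and treated with one concentration of compound for 48 hours. Values below 10 were considered active.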 The source made the active and inactive calls.

Experiments:
Assay in all cases: NCI-60 one-dose screen, 48 h (100 = growth as untreated, 0 = no growth, -100 = all killed)
Details in all cases: 10 µM unless noted
[1] = tested on: NCI-H23 lung
[2] = tested on: NCI-H226 lung
[3] = tested on: NCI-H322M lung
[4] = tested on: HOP-62 NSCLC
[5] = tested on: NCI-H460 lung
[6] = tested on: HOP-92 NSCLC
[7] = tested on: NCI-H522 lung
[8] = tested on: A549/ATCC NSCLC
[9] = tested on: 786-0 renal
[10] = tested on: COLO 205 colon
[11] = tested on: DU-145 prostate
[12] = tested on: K-562 leukemia
[13] = tested on: MALME-3M melanoma
[14] = tested on: MDA-MB-231 breast
[15] = tested on: RXF 393 renal
[16] = tested on: SF-268 CNS
[17] = tested on: SF-295 CNS
[18] = tested on: SF-539 CNS
[19] = tested on: UACC-257 melanoma
[20] = tested on: M14 melanoma

Measured: growth

COc1ccc(-n2c(NC(=O)N3CCN(C)CC3)c(C#N)c3ccccc32)cc1
active: [15] -9.29%
inactive: [1] 33.8% | [2] 11.4% | [3] 90.2% | [4] 30.5% | [5] 30.7% | [6] 44% | [7] 61.1% | [8] 45.3% | [9] 44.2% | [10] 65.5% | [11] 41.2% | [12] 58.6% | [13] 38.5% | [14] 29.6% | [16] 29.1% | [17] 47.1% | [18] 14.3% | [19] 60.3% | [20] 54.4%

CC(C)C[C@H](NC(=O)[C@@H]1CCCCCCCCCCC(=O)N[C@@H](CC(=O)N2CCC[C@@H]2C2CCCC2)C(=O)N1)B(O)O
active: [1] -83.3% | [2] -33.3% | [3] -59.8% | [4] -14.7% | [5] 0.61% | [6] -63.2% | [7] -49.1% | [8] 1.48% | [9] -43.8% | [10] -64.6% | [11] 6.72% | [12] 0.735% | [13] -75.1% | [14] -72.4% | [15] -84.8% | [16] 4.67% | [17] -93.4% | [18] -44.8% | [19] -31% | [20] -48.2%

COC(=O)c1ccc(-c2c(-c3ccccc3)c(F)c3oc(C(=O)OC)c(N)c3c2-c2ccccc2)cc1
inactive: [1] 87% | [2] 100% | [3] 97.1% | [4] 94% | [5] 99.7% | [6] 85.1% | [7] 83.4% | [8] 98.9% | [9] 103% | [10] 99.7% | [11] 104% | [12] 85.1% | [13] 99.9% | [14] 99.3% | [15] 95.6% | [16] 91.6% | [17] 89.7% | [18] 90% | [19] 111% | [20] 98.2%

N#Cc1cc(-c2ccnc(Nc3ccc(N4CCN(C5COC5)CC4)cc3)n2)ccc1N1CCCC1
active: [15] 9.2%
inactive: [1] 82.9% | [2] 71% | [3] 63.9% | [4] 64.3% | [5] 49.9% | [6] 52.5% | [7] 65.6% | [8] 67.3% | [9] 16.9% | [10] 86.1% | [11] 51% | [12] 42.5% | [13] 104% | [14] 65% | [16] 50.2% | [17] 85.6% | [18] 46.5% | [19] 74.4% | [20] 71.9%

CC(=O)c1ccc2c(N)c(C(=O)Nc3ccc(C(F)(F)F)cc3)sc2n1
inactive: [1] 41.7% | [2] 59.1% | [3] 83.2% | [4] 58.6% | [5] 72.8% | [6] 67.1% | [7] 59.8% | [8] 78.5% | [9] 78.1% | [10] 83.4% | [11] 82.2% | [12] 20% | [13] 26.4% | [14] 68.3% | [15] 85.8% | [16] 85.2% | [17] 38.1% | [18] 71.1% | [19] 59.5% | [20] 58.3%

COc1ccc2c(c1)C(Sc1ccc(F)cc1)c1c(nc(N)c(C#N)c1N)O2 (stereo not given)
inactive: [1] 90.7% | [2] 90.9% | [3] 94.4% | [4] 111% | [5] 95.7% | [6] 116% | [7] 78.9% | [8] 96.2% | [9] 80.7% | [10] 104% | [11] 99.5% | [12] 63.5% | [13] 88.3% | [14] 80.1% | [15] 69.2% | [16] 85% | [17] 92.8% | [18] 90.5% | [19] 104% | [20] 84.9%

C=CC(=O)Nc1ccc(C(=O)/C=C/c2ccc(N(C)C)cc2)c(O)c1
active: [1] 4.7% | [5] 0.849% | [7] -67.5% | [9] -1.73% | [10] -59.6% | [11] 7.83% | [13] 3.17% | [15] -63.8% | [18] -21.8% | [19] 0.649% | [20] -5.06%
inactive: [2] 28.6% | [3] 41.1% | [4] 10.1% | [6] 45.8% | [8] 12.8% | [12] 12% | [14] 26.9% | [16] 21.5% | [17] 13.1%
